Among all 2,300 compounds or so, about 1,400 (61%) were called active. About 7% were inconclusive and are not listed. How the calls were made is not given here. The set was probably picked from earlier hits. A selection follows. Results with a measured potency or affinity are listed apart.

Chain of FAD-linked sulfhydryl oxidase ALR (Homo sapiens) (P55789 whole entry, looked up): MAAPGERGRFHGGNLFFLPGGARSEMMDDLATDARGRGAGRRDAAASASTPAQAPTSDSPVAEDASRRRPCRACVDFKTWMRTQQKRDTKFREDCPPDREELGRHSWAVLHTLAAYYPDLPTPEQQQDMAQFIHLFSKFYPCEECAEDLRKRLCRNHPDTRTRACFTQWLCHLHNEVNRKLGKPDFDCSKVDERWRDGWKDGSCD

This test addresses FAD-linked sulfhydryl oxidase ALR (Homo sapiens) (UniProt P55789). The test is described as follows: ALR-catalysed DTT oxidation blockers – biochemical, H2O2 detection, luminescence, cherry-pick, dose response (AID 493248). The note with it: purified ALR, H2O2 HRP-luminol luminescence; at 10 µM (top of the series).
In the case of `CNC(=O)c1csc(-c2ccc(C)cc2)n1`, the activity change, negative = inhibition turned out to be 146%.
In the case of `CCNc1nc(NCC)nc(N(C)N)n1` it was -22.3%.
On to `Cc1cccc(NCc2ccc(N(C)C)cc2)n1`, for which the activity change, negative = inhibition is -5.45%.
In the case of `CC(C)n1c(NCc2cccs2)nc2ccccc21`, the activity change, negative = inhibition is -4.15%.
As for `COc1ccc(O)c(CNc2ccccc2F)c1`, the figure is -6.08%; as for `CC(=O)Nc1ccc(-c2csc(NNC(=O)c3ccccc3)n2)cc1`, 7.25%.
In the case of `CC(=O)Nc1ccc(NCc2ccc(C)s2)cc1` it was -11.5%; in that of `O=C(CN1C(=O)S/C(=C\C=C\c2ccccc2)C1=O)Nc1ccccc1C(=O)O`, -58%.
As for `COc1cc(C(=O)N/N=C/c2cccc(Oc3ccccc3)c2)ccc1O`, the figure is -2.05%; as for `CCN(CC)S(=O)(=O)c1ccc(C(=O)Nc2nnc(CSC)o2)cc1`, -25.7%; as for `Cc1[nH]n(C(N)=S)c(=O)c1N=Nc1cccc([N+](=O)[O-])c1C`, -50.5%.
Consider `Cc1cc(C(=O)Nc2sc3c(c2C#N)CCCC3)no1`, for which the activity change, negative = inhibition was -53.9%.
For `Cc1cc(C(=O)Nc2nc3c(s2)CCCC3)no1`, the activity change, negative = inhibition is -50.2%.
For `O=C(NCc1n[nH]c(=S)n1-c1ccc(Cl)c(Cl)c1)c1ccc(S(=O)(=O)N2CCCCC2)cc1`, the activity change, negative = inhibition turned out to be 15%.
In the case of `COc1ccc(C(=O)c2ccc(N(C)C)cc2)c(OC)c1` it was -4.89%.
Turning to `CC(C)C(=O)n1nc(-c2cccnc2)nc1NCc1cccs1`, the activity change, negative = inhibition is -25.7%.
Take `C(=C\c1nc2ccccc2[nH]1)/c1ccccc1`: the activity change, negative = inhibition is -1.44%.
In the case of `O=c1[nH]ccc2c(O)cccc12` it was -103%.
For the molecule `Nc1ccc2nc[nH]c2c1`, the activity change, negative = inhibition is -12.8%.
In the case of `CC(C)Cc1nc2ccc(N)cc2[nH]1` it was -1.73%; in that of `Nc1ccc(-c2nc3ccc([N+](=O)[O-])cc3[nH]2)cc1`, 31%; in that of `COc1ccc(N=C2C(=O)N3CCCc4cccc2c43)cc1`, -15.6%.
As for `O=C(NCc1ccccc1Cl)C1CCCN(S(=O)(=O)c2cnc[nH]2)C1` (configuration not stated), the figure is 20%; as for `Cc1ccc(S(=O)(=O)N2CCCC(C(=O)O)C2)s1` (configuration not stated), 5.85%; as for `COc1cc(NC(=O)C2CCCN(S(=O)(=O)c3cnc[nH]3)C2)cc(OC)c1` (configuration not stated), -31%.
Regarding `O=C(NCCc1ccccc1)C1CCCN(S(=O)(=O)c2cnc[nH]2)C1` (configuration not stated), the activity change, negative = inhibition came to 6.71%.
Consider `N#Cc1c2n(c3c(=O)n(Cc4ccccc4)cnc13)CCCC2`, for which the activity change, negative = inhibition came out at 18%.
In the case of `N#Cc1c(N)c(C(=O)c2ccccc2)n2c1CCC2` it was -45.9%; in that of `COc1ccc(C(=O)NCCNc2nc3ccc(C)cc3cc2C#N)cc1OC`, 3.56%.
As for `CN(C)c1ccc(/C=N/Nc2cccc(C(=O)O)c2)cc1`, the figure is -23.9%; as for `O=C(/C(=N/N=C/c1ccc(O)c(O)c1O)c1ccccc1)c1ccccc1`, -31.1%; as for `CC1CCN(CC(=O)N2c3ccccc3CCc3ccccc32)CC1`, 2.93%.
With `CCC(C)(C)n1nnnc1CN1CCc2ccccc21`, the activity change, negative = inhibition turned out to be 23.2%.
As for `CN(C)c1ccc(NC(=O)CC2NCCNC2=O)cc1` (configuration not stated), the figure is -99.5%; as for `COc1ccc(NC(=O)CC2Nc3cccc4cccc(c34)NC2=O)cc1` (configuration not stated), -74.6%.
As for `CC(C)Cn1c(N)c(C=O)c(=O)n(C)c1=O`, the figure is -3.74%.
In the case of `CN(Cc1ccco1)C(=O)C(Cc1ccccc1)NS(=O)(=O)c1ccc2c(c1)CCC(=O)N2` (configuration not stated), the activity change, negative = inhibition was -12%.
In the case of `CSc1ccc(/C=C2\C(=N)N3N=C(CC(=O)N4CCCCC4)SC3=NC2=O)cc1` it was -54.4%; in that of `N=C1/C(=C\c2ccc(Br)o2)C(=O)N=C2SC(CC(=O)N3CCCCC3)=NN12`, -18.4%; in that of `CCc1ccc(CCC(=O)Nc2ccc(Cl)cc2)o1`, -22.5%.
Turning to `Cc1nc(-c2ccccc2)sc1-c1n[nH]c(=S)n1C`, the activity change, negative = inhibition is -47.5%.
As for `CC(C)C(=O)NN(C(=O)C(C)C)c1nc2ccccc2s1`, the figure is -76%; as for `Cn1c(-c2sccc2OCc2ccccc2)n[nH]c1=S`, -40.7%.
In the case of `COc1cc(CNc2cc(C)ccc2C)cc(OC)c1OC` it was -55.5%; in that of `Cc1ccc2cc3cc(C(=O)NCCCN4CCCC4=O)oc3nc2c1`, -55.2%.
As for `Cc1nc(C)c(-c2csc(Nc3cccnc3)n2)s1`, the figure is -15.7%; as for `Cc1nc(C)c(-c2csc(Nc3ccc(O)cc3C)n2)s1`, -3.91%; as for `COc1cc(N)c(Cc2nccc3cc(OC)c(OC)cc23)cc1OC`, 5.91%.
Take `COc1cc(Sc2ccc(C)cc2)c(OC)cc1N`: the activity change, negative = inhibition is -74.8%.
In the case of `CC(/C=N/n1c(-c2ccc(C)cc2)n[nH]c1=S)=C\c1ccco1`, the activity change, negative = inhibition was -40.8%.
For `Cc1cccc(/C=N/Nc2nncc3ccccc23)c1`, the activity change, negative = inhibition is -4.32%.
Turning to `CN1C(=O)CC(NNC(=O)c2ccc(Cl)cc2)C1=O` (configuration not stated), the activity change, negative = inhibition was -47.1%.
In the case of `O=C(N/N=C1/CCSC1)c1cc(Br)ccc1O` it was -17.6%; in that of `COc1ccc(NCCc2ccccn2)cc1`, 86.3%.
On to `COc1ccc(Nc2ccccc2N)cc1`, for which the activity change, negative = inhibition was found to be 221%.
In the case of `O=c1[nH]nc(CNc2ccc(O)cc2)c2ccccc12` it was -103%; in that of `S=c1[nH]cc(-c2ccccc2)n1-c1ccccc1Cl`, -24.1%.
As for `C/C(=N\NC(=O)c1ccccc1O)C1C(=O)c2ccccc2C1=O`, the figure is -23.9%; as for `Nc1ccccc1C(=O)NNc1c2ccccc2nc2ccccc12`, -69.6%; as for `CC(=O)Nc1ccc(NCN2C(=O)C3C4CCC(C4)C3C2=O)cc1` (configuration not stated), -86.6%.
As for `CCc1cc2c3c(c1)C(C)CC(C)(C)N3C(=O)/C2=C1\SC(=O)NC1=O` (configuration not stated), the figure is -7.31%; as for `C/C(=N\Nc1ccccn1)c1cccs1`, -11.5%.

Source of the values: PubChem BioAssay AID493248 (Broad Institute, 2011).
